In PubChem BioAssay (NCI):
This is part of a sample that, as a whole, favours compounds with a hit. Of some 83,000 tested, about 20% had one in any assay.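 The endpoint reported here, percent growth, reads 100 for growth as untreated, 0 for no net growth and -100 for all cells dead.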 A number with no mark means an inactive call. Active and inactive are the calls of the source. The calls were made as follows: active = growth percent below 10; inactive = the rest.

Each compound was assayed on SK-MEL-5 melanoma (assay: NCI-60 one-dose screen, 48 h (100 = growth as untreated, 0 = no growth, -100 = all killed)). Settings: 10 µM unless noted.

| SMILES | growth |
| --- | --- |
| COc1ccc(/C=N/NC(=O)c2c(N)nn(C)c2Nc2ccccc2)cc1 | 57.2% |
| Fc1ccc2nc(-c3cnn4cccnc34)sc2c1 | 90% |
| O=C(/C=C/c1cccc(F)c1)c1cccc(OCCCCOc2cccc(C(=O)/C=C/c3cccc(F)c3)c2)c1 | 98.6% |
| O=C(COc1ccc(/C=C2\C(=O)Nc3ccc(Cl)cc32)cc1)Nc1ccc(Cl)cc1 | 78% |
| O=C(Nc1cccc(Cl)c1)Nc1nc2cc([N+](=O)[O-])ccc2o1 | 15.7% |
| COc1ccc(NC(=O)CCCCCCNC(=O)C(O)(O)C(F)(F)F)cc1 | 17% |
| CC(=O)N(O)CCCCCNC(=O)CCC(=O)N(O)CCCCCNC(=O)CCC(=O)N(O)CCCCCN(CCCCCCCCCC[P+](c1ccccc1)(c1ccccc1)c1ccccc1)CCCCCCCCCC[P+](c1ccccc1)(c1ccccc1)c1ccccc1 | -45.9% (active) |
| Cc1cc(Br)ccc1-n1cc(C#N)c(N)c1C(=O)c1ccc(Br)cc1 | 95.7% |
| CN(C)S(=O)(=O)c1ccc(-c2nc(C(Cl)Cl)nc3cc(-c4ccccc4)nn23)cc1 | 92% |
| CN1CCN(c2ccc(Nc3nc(NCCNC(=O)c4ccc(F)cc4)c4sccc4n3)cc2)CC1 | 25.2% |
| O=[N+]([O-])c1ccc(NC(=S)NNC(=S)Nc2ccc(Br)cc2)cc1 | 92.7% |
| C/C(=N\NC(=O)/C=C/CC(=O)O)c1nnn(-c2ccc([N+](=O)[O-])cc2)c1C | 99.2% |
| CN1CCN(c2ccc(Nc3nc(NCCCNS(=O)(=O)c4ccc(F)cc4)c4sccc4n3)cc2)CC1 | 20.5% |
